Test results from PubChem BioAssay (NCATS).
Records with an inconclusive call do not appear. Active and inactive are the calls of the source. Calls come from the whole dose curve; as a rule, active = well fitted inhibition curve with a large enough effect; inconclusive = small, poorly fitted or top-dose-only effect; inactive = no such curve, though single readings can be large or run the other way.

Test system: Zika virus NS2B-NS3 protease (unlinked complex)
Test: Primary screen GU Rhodamine qHTS for Zika virus inhibitors: Unlinked NS2B-NS3 protease assay (AID 1347159); note: nearly all actives have a fitted effect of over 60% in size
Conditions: Recombinant ZIKV NS2B-NS3 protease, Rhodamine110 substrate fluorescence; series mostly up to 107 µM; activity change, negative = inhibition: at the top concentration
In short: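 Enzyme 25 nM in Tris-HCl pH 8.0 + 0.01% Tween 20; compounds up to 114 microM, 15 min RT dark; + Rhod110 substrate 1.5 microM; read t0 and 15 min; delta fluorescence → % inhibition → 4-parameter Hill fit.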
% is set by controls: 0 for no effect and ±100 for the full control effect.

Compound | activity change, negative = inhibition
COc1cc(/C=C/C(=O)O[C@H]2[C@@H]3C=CO[C@@H](O[C@@H]4O[C@H](CO)[C@@H](O)[C@H](O)[C@H]4O)[C@@H]3[C@@]3(CO)O[C@@H]23)ccc1O | 2.56% [at 57.1 µM] (inactive)
CC(=O)OC(C)C(C)(O)C(=O)O[C@@H]1CC[C@]2(C)CC(=O)C(=C(C)C)C[C@H]2[C@]1(C)OC(C)=O (stereo not given in full) | -12.9% [at 57.1 µM] (inactive)
CC(=O)OC[C@]12[C@@H](OC(=O)c3ccoc3)C[C@@H]3[C@@H](OC(C)=O)[C@]1(OC3(C)C)[C@@](C)(O)C[C@H](OC(=O)c1ccoc1)[C@@H]2OC(=O)c1ccoc1 | 5.03% [at 32.5 µM] (inactive)
CC1(C)C(=O)N2c3ccccc3C(O)(CC(C(=O)O)n3cnc4ccccc4c3=O)C2N1O (stereo not given) | 25.9% [at 57.1 µM] (inactive)
COc1ccc(NC(=O)c2ccc(-c3ccc(C(N)=O)cc3C)cc2)cc1N1CCN(C)CC1 | 32.7% (inactive)
CC1=CC2=C(C)C(=O)[C@](C)(O)[C@H](O)C2=CO1 | 4.18% (inactive)
CC1CCC2C(C(=O)O)=CC3(O)CC(C)(C)CC123 (stereo not given) | 12.5% (inactive)
CC(C)(CC(=O)N1CCCC1)NCC(=O)N1C[C@@H](F)C[C@H]1C#N | 0% (inactive)
COc1ccc2[nH]c(S(=O)Cc3ncc(C)c(OC)c3C)nc2c1 (stereo not given) | 85% (inactive)
COc1cccc2c1c(O)c(C(=O)N(C)c1ccc(C(F)(F)F)cc1)c(=O)n2C | -0.621% (inactive)
Cc1ccc(Cl)cc1N(CC(=O)Nc1c(F)cccc1F)S(C)(=O)=O | 16.8% (inactive)
Cc1cc(Cn2cnc3c2CC(C(=O)O)N(C(=O)C(c2ccccc2)c2ccccc2)C3)ccc1N(C)C (stereo not given) | -12.7% (inactive)
COc1c2c(c(C)c3c1C(=O)OC3)OC1(C)CC(O)C34OC(OC)(CC(O)C3(C)C1C2)OC4(C)C (stereo not given) | -6.58% [at 57.1 µM] (inactive)
CC(C)=CCC/C(C)=C/CO[C@@H]1O[C@H](CO[C@@H]2O[C@@H](CO)[C@H](O)[C@H]2O)[C@@H](O)[C@H](O)[C@H]1O | 0.0353% [at 57.1 µM] (inactive)
C[C@H](O)C(O)(C(=O)OCc1ccccc1NC(=O)CCC(N)C(=O)O)[C@H](C)O (stereo not given in full) | 11.2% [at 57.1 µM] (inactive)
CC1CCC2(C(=O)OC3OC(CO)C(O)C(O)C3O)CCC3(C)C(=CCC4C5(C)CCC(O)C(C)(CO)C5CCC43C)C2C1(C)O (stereo not given) | 13.9% [at 32.5 µM] (inactive)
COc1ccccc1N1CCN(CCCCNC(=O)c2ccc(-c3cscn3)cc2)CC1 | 40.2% (inactive)
O=C(O)CCc1c(C(=O)O)[nH]c2cc(Cl)cc(Cl)c12 | 0% [at 57.1 µM] (inactive)
CC(=C\C(C)O)/C=C(\C)C(=O)CC1CC(CC(N)=O)CC(=O)O1 (stereo not given) | 4.16% (inactive)
CC(=O)O[C@H]1C[C@@H](O)C(C)(C)C2C[C@@H](OC(C)=O)[C@@]3(C)C4=CCC(C(CO)CC(O)C5OC5(C)C)[C@]4(C)CCC3[C@]21C (stereo not given in full) | 22.3% [at 32.5 µM] (inactive)
CCC(C)C(=O)O[C@H]1[C@@H](O[C@H]2O[C@H](CO)[C@@H](O)[C@H](O)[C@H]2O)O[C@H](CO)[C@@H](O)[C@@H]1O (stereo not given in full) | 4.82% [at 57.1 µM] (inactive)
C[C@H]1CC(=O)C2=C(C1)C(O)C(O)[C@@]1(O)[C@H]2C(=O)c2cccc(O)c2[C@@H]1O (stereo not given in full) | 22.2% (inactive)
CC1(C)C[C@H](O)C[C@@]2(C)[C@H]1[C@H](O)C=C1COC(=O)[C@@]12O | 0.768% (inactive)
NC(=O)NCCCC(NC(=O)Cc1ccccc1)C(=O)O (stereo not given) | 6.97% (inactive)
CC(=O)OC1CC2(C)C(CCC(C)C23Cc2c(O)cc4c(c2O3)CNC4=O)C(C)(C)C1O (stereo not given) | -23.1% [at 57.1 µM] (inactive)
CC(C)(O)[C@@H]1CC[C@]2(CO)[C@@H](O)CC[C@](C)(O)[C@H]2[C@@H]1O[C@@H]1O[C@H](CO)[C@@H](O)[C@H](O)[C@H]1O | 0.176% [at 57.1 µM] (inactive)
COC(=O)C(CC1(O)c2ccccc2N2C(=O)C(CC(C)C)NC21)n1cnc2ccccc2c1=O (stereo not given) | 26.5% [at 57.1 µM] (inactive)

Test system: Zika virus NS2B-NS3 protease (linked construct)
Test: Primary screen NINDS Rhodamine qHTS for Zika virus inhibitors (AID 1347160); note: nearly all actives have a fitted effect of over 55% in size; note: potency is the fitted concentration of half-maximal effect
Conditions: purified NS2B-NS3 protease, Rhodamine110 substrate fluorescence; series mostly up to 33.1 µM; activity change, negative = inhibition: at the top concentration
In short: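 Enzyme (25 nM, linked NS2B-NS3) was preincubated 15 min with compound in 10 mM Tris-HCl pH 8.0, 0.01% Tween 20. Rhodamine110 substrate (1.5 microM) was then added and fluorescence read at start and after 15 min.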

Compound | activity change, negative = inhibition | Potency | outcome
C/C=C(\C)C(=O)OC[C@H]1O[C@@H](O[C@H]2[C@@H](O[C@H]3O[C@H](CO)[C@@H](O)[C@H](O)[C@H]3O[C@@H]3O[C@H](CO)[C@@H](O)[C@H](O)[C@H]3O)O[C@H](COC(=O)/C(C)=C/C)[C@@H](O)[C@@H]2O)[C@H](O)[C@@H](O)[C@@H]1O | 5.37% [at 15.1 µM] (inactive) |  | 
O=C(O)c1ccc(NC(=O)[C@H](CC2CCCC2)n2cnc(C(F)(F)F)c2)nc1 | -8.83% [at 57.1 µM] (inactive) |  | 
Cc1c(C)c(NCC(=O)N(C)C2CCN(Cc3ccc(C(N)=O)cc3)CC2)c(C)c(C)c1N | 18.2% [at 57.1 µM] (inactive) |  | 
CCC(C)/C=C(C)/C=C/C(=O)C1CCC(O)C(C)(O)C1=O (stereo not given) |  | 25.1 µM (active) | 
COC1CC(O[C@H]2CC[C@@]3(C)C(=CC[C@]4(O)C3[C@H](O)[C@@H](O)[C@]3(C)[C@@H]([C@H](C)O)CC[C@@]34O)C2)OC(C)C1OC1CC(OC)C(OC2CC(OC)C(OC3OC(C)C(OC4OC(CO)C(O)C(O)C4O)C(OC)C3O)C(C)O2)C(C)O1 (stereo not given in full) |  |  | inactive [at 15.1 µM]
Nc1c(-c2ccccc2)nc(Cl)c2c(O)n[nH]c(=O)c12 |  |  | inactive
CCCN1CCC[C@@H](c2cccc(S(C)(=O)=O)c2)C1 |  |  | inactive
Nc1ncnc2c1C(=O)N(c1ccc(C3CCC(CC(=O)O)CC3)cc1)CCO2 (stereo not given) |  |  | inactive
O=C(O)c1cc(C(F)(F)F)ccc1N1CC[C@H](OCc2ccccn2)C1 | 79.8% [at 57.1 µM] (inactive) |  | 
COc1ccc(-c2ccn(CC[C@](C)(C(=O)NO)S(C)(=O)=O)c(=O)c2)c(F)c1 | 3.67% [at 57.1 µM] (inactive) |  | 
OC[C@H]1O[C@@H](O[C@H]2[C@H](O)[C@@H](CO)O[C@@H](OCc3ccccc3)[C@@H]2O[C@@H]2OC[C@](O)(CO)[C@H]2O)[C@H](O)[C@@H](O)[C@@H]1O | 4.39% (inactive) |  | 
COc1cc(/C=C/C(=O)O[C@H]2[C@@H]3C=CO[C@@H](O[C@@H]4O[C@H](CO)[C@@H](O)[C@H](O)[C@H]4O)[C@@H]3[C@@]3(CO)O[C@@H]23)ccc1O | -2.36% (inactive) |  | 
CC(=O)OC(C)C(C)(O)C(=O)O[C@@H]1CC[C@]2(C)CC(=O)C(=C(C)C)C[C@H]2[C@]1(C)OC(C)=O (stereo not given in full) | -15.4% (inactive) |  | 
CC(=O)OC[C@]12[C@@H](OC(=O)c3ccoc3)C[C@@H]3[C@@H](OC(C)=O)[C@]1(OC3(C)C)[C@@](C)(O)C[C@H](OC(=O)c1ccoc1)[C@@H]2OC(=O)c1ccoc1 |  |  | inactive [at 15.1 µM]
CC1(C)C(=O)N2c3ccccc3C(O)(CC(C(=O)O)n3cnc4ccccc4c3=O)C2N1O (stereo not given) | -0.265% (inactive) |  | 
COc1ccc(NC(=O)c2ccc(-c3ccc(C(N)=O)cc3C)cc2)cc1N1CCN(C)CC1 | 33.6% [at 57.1 µM] (inactive) |  | 
CC1=CC2=C(C)C(=O)[C@](C)(O)[C@H](O)C2=CO1 | 30.6% [at 57.1 µM] (inactive) |  | 
CC1CCC2C(C(=O)O)=CC3(O)CC(C)(C)CC123 (stereo not given) | 29% [at 57.1 µM] (inactive) |  | 
CC(C)(CC(=O)N1CCCC1)NCC(=O)N1C[C@@H](F)C[C@H]1C#N | -21.4% [at 57.1 µM] (inactive) |  | 

Compound | activity change, negative = inhibition | Potency | outcome
COc1ccc2[nH]c(S(=O)Cc3ncc(C)c(OC)c3C)nc2c1 (stereo not given) | 16.1% [at 57.1 µM] (inactive) |  | 
COc1cccc2c1c(O)c(C(=O)N(C)c1ccc(C(F)(F)F)cc1)c(=O)n2C | 12.9% [at 57.1 µM] (inactive) |  | 
Cc1ccc(Cl)cc1N(CC(=O)Nc1c(F)cccc1F)S(C)(=O)=O | 9.12% [at 57.1 µM] (inactive) |  | 
Cc1cc(Cn2cnc3c2CC(C(=O)O)N(C(=O)C(c2ccccc2)c2ccccc2)C3)ccc1N(C)C (stereo not given) | 31.2% [at 57.1 µM] (inactive) |  | 
COc1c2c(c(C)c3c1C(=O)OC3)OC1(C)CC(O)C34OC(OC)(CC(O)C3(C)C1C2)OC4(C)C (stereo not given) | -7.59% (inactive) |  | 
CC(C)=CCC/C(C)=C/CO[C@@H]1O[C@H](CO[C@@H]2O[C@@H](CO)[C@H](O)[C@H]2O)[C@@H](O)[C@H](O)[C@H]1O | -1.9% (inactive) |  | 
C[C@H](O)C(O)(C(=O)OCc1ccccc1NC(=O)CCC(N)C(=O)O)[C@H](C)O (stereo not given in full) | 16% (inactive) |  | 
CC1CCC2(C(=O)OC3OC(CO)C(O)C(O)C3O)CCC3(C)C(=CCC4C5(C)CCC(O)C(C)(CO)C5CCC43C)C2C1(C)O (stereo not given) | 25.8% [at 15.1 µM] (inactive) |  | 
COc1ccccc1N1CCN(CCCCNC(=O)c2ccc(-c3cscn3)cc2)CC1 |  |  | inactive
O=C(O)CCc1c(C(=O)O)[nH]c2cc(Cl)cc(Cl)c12 | 3.08% (inactive) |  | 
CC(=C\C(C)O)/C=C(\C)C(=O)CC1CC(CC(N)=O)CC(=O)O1 (stereo not given) | 9.13% (inactive) |  | 
CC(=O)O[C@H]1C[C@@H](O)C(C)(C)C2C[C@@H](OC(C)=O)[C@@]3(C)C4=CCC(C(CO)CC(O)C5OC5(C)C)[C@]4(C)CCC3[C@]21C (stereo not given in full) | -1.73% [at 15.1 µM] (inactive) |  | 
CCC(C)C(=O)O[C@H]1[C@@H](O[C@H]2O[C@H](CO)[C@@H](O)[C@H](O)[C@H]2O)O[C@H](CO)[C@@H](O)[C@@H]1O (stereo not given in full) |  |  | inactive [at 33.1 µM]
C[C@H]1CC(=O)C2=C(C1)C(O)C(O)[C@@]1(O)[C@H]2C(=O)c2cccc(O)c2[C@@H]1O (stereo not given in full) |  |  | inactive [at 33.1 µM]
CC1(C)C[C@H](O)C[C@@]2(C)[C@H]1[C@H](O)C=C1COC(=O)[C@@]12O | 36.6% [at 57.1 µM] (inactive) |  | 
NC(=O)NCCCC(NC(=O)Cc1ccccc1)C(=O)O (stereo not given) | 22% [at 57.1 µM] (inactive) |  | 
CC(=O)OC1CC2(C)C(CCC(C)C23Cc2c(O)cc4c(c2O3)CNC4=O)C(C)(C)C1O (stereo not given) |  |  | inactive [at 33.1 µM]
CC(C)(O)[C@@H]1CC[C@]2(CO)[C@@H](O)CC[C@](C)(O)[C@H]2[C@@H]1O[C@@H]1O[C@H](CO)[C@@H](O)[C@H](O)[C@H]1O |  |  | inactive [at 33.1 µM]
COC(=O)C(CC1(O)c2ccccc2N2C(=O)C(CC(C)C)NC21)n1cnc2ccccc2c1=O (stereo not given) | 27.4% (inactive) |  | 
